# Assay results as given in PubChem BioAssay (NCI).
# Compounds without any hit were thinned out: in the full panel of roughly 79,000, 15% have a hit. Unmarked numbers belong to inactive results. Active and inactive are the calls of the source. Rule as the data show it: active = growth inhibition above about 70%; inactive = the rest.
# Assays:
# [1] = NCI Yeast Anticancer Drug Screen. Data for the rad50 strain (AID 155);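 also: 0% = growth of vehicle-only cultures of the same strain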; conditions: S. cerevisiae rad50 strain growth inhibition; at 50.0 µM; active compounds read high
# How it was run: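 Genetically altered yeast (DNA repair pathway); compound treatment; growth inhibition vs vehicle ctrl.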
# [2] = NCI Yeast Anticancer Drug Screen. Data for the mec2-1 strain (AID 157); conditions: S. cerevisiae mec2-1 strain, at 50.0 µM, active compounds read high
# How it was run: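 Mutant yeast (mec2-1) grown with compound; growth inhibition relative to vehicle control reported.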
# [3] = NCI Yeast Anticancer Drug Screen. Data for the sgs1 mgt1 strain (AID 161);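 also: 0% = growth of cultures given vehicle only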; conditions: S. cerevisiae sgs1 mgt1 strain, at 50.0 µM, active compounds read high
# How it was run: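 This yeast growth screen uses a strain with defined DNA-repair lesions; compound-treated growth is compared with vehicle-treated growth.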
# [4] = NCI Yeast Anticancer Drug Screen. Data for the cln2 rad14 strain (AID 165);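 also: 0% = growth equal to vehicle treated cultures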; conditions: S. cerevisiae cln2 rad14 strain, at 50.0 µM, active compounds read high
# How it was run: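 Readout is yeast growth inhibition versus vehicle-treated controls, using a strain with cln2 and rad14 alterations exposed to compound.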
# [5] = NCI Yeast Anticancer Drug Screen. Data for the bub3 strain (AID 167); conditions: S. cerevisiae bub3 mutant strain, at 50.0 µM, active compounds read high
# How it was run: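 Yeast carrying a defined mutation is treated with each compound, and growth is compared with that of vehicle-exposed cells to give inhibition.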
# [6] = NCI Yeast Anticancer Drug Screen. Data for the mlh1 rad18 strain (AID 175); conditions: S. cerevisiae mlh1 rad18 strain growth inhibition; at 50.0 µM; active compounds read high
# How it was run: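 Genetically defined yeast (DNA repair-deficient) exposed to compounds; growth inhibition determined relative to vehicle.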
SMILES,growth inhibition [1],growth inhibition [2],growth inhibition [3],growth inhibition [4],growth inhibition [5],growth inhibition [6]
NCc1ccc(O)c(O)c1,-13.9%,19.9%,15.3%,13%,5.6%,10.1%
C/C(C=C(C#N)C#N)=C\c1ccccc1,25.3%,11.3%,-5.7%,14.2%,36.9%,17.6%
O=C(O)CC(CSCP(=O)(O)O)C(=O)O (stereo unspecified),6.95%,1.55%,3.05%,-7.85%,1.45%,15.7%
FC(F)(F)c1ccc(Cl)c(N=C=S)c1,-26.1%,-9.15%,31.4%,-108%,-21.8%,-4.7%
N/N=C1\C(=O)N(Cc2ccccc2)C(=O)C1C(=O)NCc1ccccc1 (stereo unspecified),7.5%,13.8%,3.4%,-36.8%,19.4%,3.5%
NC(=S)N=Nc1c(O)[nH]c2c(Cl)cc(Cl)cc12,6.7%,-14.2%,28.6%,7.15%,13.8%,-8.95%
CN(NC(=O)/C(=C\c1ccccc1Cl)NC(=O)c1ccccc1)c1cn[nH]c(=O)c1Cl,-13.2%,-11.8%,-16.4%,9.1%,-3.75%,-6.85%
CCC(C(=O)O)c1ccc(-c2ccccc2)cc1 (stereo unspecified),24.6%,24.1%,19.1%,23.1%,24.4%,9.5%
COC(=O)c1ccccc1C1CN=NC12Cc1cccc(C)c1C2=O (stereo unspecified),26.6%,20.2%,64.8%,43.1%,28.9%,52.6%
N#CC(c1ccccc1)c1cccc(C(=O)O)c1 (stereo unspecified),-16.9%,-13.5%,5.6%,-20.4%,-25.9%,5.45%
COC(=O)CC[C@@H](NC(=O)C(C)NC(=O)COC1C(O)C(COC(=O)CCCCCCCCCCNC(=O)c2ccc([N+](=O)[O-])c3[nH]c4cc(Br)ccc4c(=O)c23)OC(OCc2ccccc2)C1NC(C)=O)C(N)=O (stereo partly specified),-14.5%,-10.7%,-17.6%,1.5%,-5.75%,-16.6%
COc1ccc2c(c1)OC(OC)(c1ccc(OC)c(OC)c1)C(O)(OC)C2=O (stereo unspecified),39.4%,14.8%,27.6%,19.6%,11.8%,29%
O=C(c1cccs1)N(C(=S)N1CCN(c2ccccc2)CC1)c1ccccc1,-2.7%,-11.1%,4.55%,-7.8%,-30.4%,-4.3%
O=C(OCC1OC(OC(=O)c2ccccc2)C(O)C1OC(=O)c1ccccc1)c1ccccc1 (stereo unspecified),45.2%,15.7%,19.3%,38.2%,35.7%,49.5%
CCOC(=O)C1C2CC3C(CC21C)C3(C)C (stereo unspecified),-6.1%,-6.65%,-12.9%,-2.5%,-20.6%,1%
COC(=O)CC(c1ccc2c(c1)OCO2)N1CCCCC1 (stereo unspecified),7.35%,-12.9%,-11.7%,-22.9%,-1%,11.2%
O=C(c1ccccc1)N1OCCCc2ccccc21,17.5%,7.9%,19.2%,2.7%,13.3%,20.4%
Cc1cc(=O)n2ccnc2[nH]1,24.2%,11.3%,6.2%,19.1%,9.65%,20.1%
CCOC(=O)c1cc(C)nc2c1c(=O)n(-c1ccccc1)c(=O)n2CCCCN1CCN(c2ccccc2)CC1,-1.7%,-13.2%,4.8%,3.25%,-21.8%,-29.1%
CS(=O)(=O)c1cc(=O)[nH]c(=O)[nH]1,0.55%,1.45%,18.2%,25.6%,-0.9%,7.45%
Cc1ccc(-n2cc(-c3ccc(Cl)cc3)c3c2N=CN2NC(c4cccs4)=NC32)cc1 (stereo unspecified),-32.8%,-5.8%,-18.9%,5.5%,-16.7%,-17.3%

SMILES,growth inhibition [1],growth inhibition [2],growth inhibition [3],growth inhibition [4],growth inhibition [5],growth inhibition [6]
COc1ccc(NC(=O)C(=O)c2c(O)c3ccc(O)cc3oc2=O)c([N+](=O)[O-])c1,14.4%,9.95%,1%,3.95%,-2.85%,-6.1%
Nc1nc(N)nc(-c2ccccc2NS(=O)(=O)c2ccc([N+](=O)[O-])cc2)n1,1.6%,21.8%,6.2%,3.45%,11.2%,38.4%
CSc1nc(C)cc(=O)n1C1OC(COC(C)=O)C(OC(C)=O)C(OC(C)=O)C1OC(C)=O (stereo unspecified),20.6%,-13.6%,-7.35%,16.6%,-30.6%,32.5%
Clc1ccc(N=Cc2ccc(C=Nc3ccc(Cl)c(Cl)c3)cc2)cc1Cl,-7.7%,-21.8%,15.7%,11%,16.9%,11.6%
Clc1ccc(/C=C2/c3ccccc3-c3nc4ccccc4cc32)cc1,-1.1%,24%,23.8%,-24.9%,-9.4%,6.85%
Fc1ccc(CC(F)F)cc1,-2.55%,-6.2%,14.4%,4.6%,-23.6%,3.25%
C[n+]1ccccc1/C=C/c1ccc([N+](=O)[O-])cc1,9%,5.8%,13.2%,-10.3%,-1.8%,6.3%
CCCCN(CCCC)CC(O)c1cc(Cc2ccccc2)nc2c(Cl)cc(Cl)cc12 (stereo unspecified),95.3% (active),95.5% (active),96.8% (active),89.8% (active),95% (active),96.2% (active)
O=C(O)/C(=C/C=C/c1ccccc1)c1csc(-c2nc(/C(=C\C=C\c3ccccc3)C(=O)O)cs2)n1,22%,13.3%,19.4%,16.9%,19.1%,9.15%
Cc1ccc(O)cc1C=C(Cl)Cl,18.6%,0.25%,35.6%,22.8%,-0.3%,11.4%
CCOC(=O)CC/C(=N/Nc1ccc(Cl)cc1[N+](=O)[O-])C(=O)OCC,11.7%,-39.9%,-31.9%,-7.6%,-24.6%,-0.4%
S=C(N/N=C\c1ccccc1)Nc1ccccc1,6.65%,-1.05%,-8.2%,8.65%,10.8%,14.9%
Cc1ccc(S(=O)(=O)/C(=C/c2ccccc2)CC(=O)c2ccccc2)cc1,9.05%,6.55%,-22.1%,-18.4%,11.1%,17%
C/C(=N\n1c(-c2ccccc2)nc2ccccc2c1=O)c1ccc(C)cc1,5.25%,7.8%,-2.7%,1.5%,4.95%,-1.75%
Cc1cccc(N=Nc2c(C)nc(N)nc2C)c1C,4.35%,6.55%,2.1%,-37.6%,-13.6%,6.75%
CCOC(=O)c1ccc(NCc2nc3c([nH]2)c(=O)n(C)c(=O)n3C)cc1,-0.95%,-1.45%,-1.35%,-54.1%,-14.2%,1.65%
CCOc1ccc(OCC)c(N)c1,-25.9%,2.1%,-2.5%,-44%,10.2%,-19.5%
CC[n+]1c(/C=C\N(C(C)=O)c2ccccc2)oc2ccccc21,-20.6%,-25.3%,-9.3%,-0.7%,6.2%,-7.8%
Cc1ccc(S(=O)(=O)N2CCSCCSCCSCCN(S(=O)(=O)c3ccc(C)cc3)CC2)cc1,7.05%,-0.8%,4.25%,15.6%,-4.1%,23.1%
CCOC(OCC)N(C)C,-14.9%,-5.25%,-3.05%,-4.8%,-5.5%,-26.8%
